Results filed as inconclusive are left out. Where a call stands in place of a potency, no number is given. A number with no mark means an inactive call. Calls of active or inactive are those of the source. Unless noted, the call rests on the fitted dose curve.
What was measured:
[1] = qHTS for Inhibitors of the Functional Ribonucleoprotein Complex (vRNP) of Lassa (LASV) Arenavirus: LASV Primary Screen - GLuc reporter signal (AID 1347082; calls by dose curve; tested in HEK293 reporter line; further: nearly all actives have a fitted effect of over 60% in size; on activity change, negative = inhibition: series mostly up to about 57 µM)
[2] = qHTS for Inhibitors of the Functional Ribonucleoprotein Complex (vRNP) of Lassa (LASV) Arenavirus: Viability assay - alamar blue signal for LASV Primary Screen (AID 1347083; calls by dose curve; tested in HEK293 reporter line; further: nearly all actives have a fitted effect of over 80% in size; on activity change, negative = reduced viability: series mostly up to about 57 µM)
[3] = qHTS for Inhibitors of the Functional Ribonucleoprotein Complex (vRNP) of Lymphocytic Choriomeningitis Arenaviruses (LCMV): Viability assay - alamar blue signal for LCMV Primary Screen (AID 1347085; calls by dose curve; tested in HEK293 reporter line; further: nearly all actives have a fitted effect of over 80% in size; on activity change, negative = lower viability: series mostly up to about 57 µM)
[4] = target: Nucleoprotein (Lymphocytic choriomeningitis virus (strain Armstrong)) (UniProt P09992); assay: qHTS for Inhibitors of the Functional Ribonucleoprotein Complex (vRNP) of Lymphocytic Choriomeningitis Arenaviruses (LCMV): LCMV Primary Screen - GLuc reporter signal (AID 1347086); further: nearly all actives have a fitted effect of over 70% in size; on activity change, negative = inhibition: series mostly up to about 57 µM
Potency means the concentration at half of the fitted maximal effect.

Sequence of Nucleoprotein (Lymphocytic choriomeningitis virus (strain Armstrong)) (P09992 whole entry, looked up): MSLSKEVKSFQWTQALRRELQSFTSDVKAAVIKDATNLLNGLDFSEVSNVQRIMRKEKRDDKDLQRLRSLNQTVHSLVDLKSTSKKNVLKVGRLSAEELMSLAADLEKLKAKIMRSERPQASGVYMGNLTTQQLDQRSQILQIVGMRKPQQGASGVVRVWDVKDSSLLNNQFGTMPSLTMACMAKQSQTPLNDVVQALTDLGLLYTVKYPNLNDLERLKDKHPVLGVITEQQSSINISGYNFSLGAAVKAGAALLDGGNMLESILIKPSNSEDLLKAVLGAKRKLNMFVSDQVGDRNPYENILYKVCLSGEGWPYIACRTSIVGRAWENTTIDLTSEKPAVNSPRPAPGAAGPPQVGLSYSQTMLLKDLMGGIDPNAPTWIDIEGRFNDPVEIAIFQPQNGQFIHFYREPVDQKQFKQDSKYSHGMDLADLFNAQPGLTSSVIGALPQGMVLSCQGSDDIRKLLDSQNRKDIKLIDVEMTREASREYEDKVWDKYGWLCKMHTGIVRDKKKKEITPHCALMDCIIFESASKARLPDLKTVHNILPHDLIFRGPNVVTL

Compound	Potency [1]	Potency [2]	Potency [3]	Potency [4]	activity change, negative = inhibition [1]	activity change, negative = reduced viability [2]	activity change, negative = lower viability [3]	activity change, negative = inhibition [4]
OC1O[C@H](c2ccc3c(c2)OCO3)[C@H]2CO[C@H](c3ccc4c(c3)OCO4)[C@@H]12 (stereo not given in full)	inactive	inactive	inactive	inactive				
CC(=O)OC[C@@]12C(=O)[C@@H](O)[C@@H](C)[C@]3(C[C@@H](c4ccoc4)O[C@@H]3OC(C)=O)[C@H]1CCC[C@]21CO1	inactive	inactive	inactive	inactive				
Cc1cc(Nc2cc(NC(=O)c3c(Cl)cccc3Cl)ccn2)nc(N)n1	6110 nM (active)	3060 nM (active)	3060 nM (active)	3850 nM (active)				
C=C1CCC2C(C)(C)[C@@H](O)CC[C@@]2(C)[C@@H]1COc1ccc2ccc(=O)oc2c1 (stereo not given in full)	inactive	inactive	inactive	inactive				
CCCC(=O)OC/C=C(\C)CCC=C(C)C	inactive	inactive	inactive	inactive				
COc1cc2c(c(OC)c1OC)-c1c(cc(OC)c(OC)c1OC)CC(C)C(C)C2 (stereo not given)	inactive	inactive	inactive	inactive				
CCc1cc(C(C)=NOCc2ccc(C3CCCCC3)c(C(F)(F)F)c2)ccc1CN1CC(C(=O)O)C1	inactive	inactive	inactive	inactive				
COc1cc(C)cc(O)c1	inactive	inactive	inactive	inactive				
O=c1c(O)c(-c2ccc(O[C@@H]3O[C@H](CO)[C@@H](O)[C@H](O)[C@H]3O)c(O)c2)oc2cc(O)cc(O)c12	inactive	inactive	inactive	inactive				
O=c1[nH]cnc2c1ncn2C1OCC(O)C(O)C1O (stereo not given)	inactive	inactive	inactive	inactive				
CC1(C)O[C@@H]1COc1c2ccoc2cc2oc(=O)ccc12	inactive	inactive	inactive	inactive				
O=C(Oc1ccccc1)c1ccccc1C(=O)Oc1ccccc1	inactive	inactive	inactive	inactive				
CCCC(=O)OCCC(C)CCC=C(C)C (stereo not given)	inactive	inactive	inactive	inactive				
CC(C)c1ccc(C=O)cc1	inactive	inactive	inactive	inactive				
CC1(C)CCC[C@]2(C)[C@H]3CC(=O)O[C@]3(C)CC[C@@H]12	inactive	inactive	inactive	inactive				
CCOC(=O)C1=C(N)Oc2ccc(Br)cc2C1C(C#N)C(=O)OCC (stereo not given)	inactive	inactive	inactive	inactive				
CC(C)c1onc(-c2c(Cl)cccc2Cl)c1COc1ccc(C=Cc2cccc(C(=O)O)c2)c(Cl)c1	inactive	inactive	inactive	inactive				
COc1c(C)c2c(c(O)c1CC=C(C)CCC(=O)OCCN1CCOCC1)C(=O)OC2	6110 nM (active)	6850 nM (active)	12200 nM (active)	6110 nM (active)				
CC[C@@H](O)C[C@H]1CCC[C@@]2(C[C@@H]3OC(=O)/C=C/[C@@](C)(O)[C@@H](O)[C@H](C)[C@@H](O)[C@H](OC4CCC(N(C)C)C(C)O4)[C@@H](O)[C@](C)(O)CCCCC/C=C/[C@@H]4CC(C)(C)O[C@@]4(O)C[C@H](O2)[C@H]3C)O1 (stereo not given in full)	inactive	inactive	inactive	inactive				
CCc1cnn2c(NCc3ccc[n+]([O-])c3)cc(N3CCCC[C@@H]3CCO)nc12	109 nM (active)	38.5 nM (active)	38.5 nM (active)	48.5 nM (active)				

Compound	Potency [1]	Potency [2]	Potency [3]	Potency [4]	activity change, negative = inhibition [1]	activity change, negative = reduced viability [2]	activity change, negative = lower viability [3]	activity change, negative = inhibition [4]
O=C1Nc2ccc(Cl)cc2C(C#CC2CC2)(C(F)(F)F)O1 (stereo not given)	inactive	inactive	inactive	inactive				
O=C(Nc1ccc(Br)cc1)C(c1ccccc1)c1ccccc1	inactive	inactive	inactive	inactive				
C=C(C)[C@@H]1CC[C@@H](C)C[C@@H]1O	inactive	inactive	inactive	inactive				
C[C@@H]1O[C@@H](O[C@H]2[C@H](O)[C@@H](O)[C@H](Oc3c(-c4ccc(O)cc4)oc4cc(O)cc(O)c4c3=O)O[C@@H]2CO)[C@H](O)[C@H](O)[C@H]1O	inactive	inactive	inactive	inactive				
CC1CCC(C(C)(C)S)C(=O)C1 (stereo not given)	inactive	inactive	inactive	inactive				
COc1cc(C(=O)O)cc(OC)c1OC	inactive	inactive	inactive	inactive				
O=c1[nH]c(=O)n([C@H]2C[C@@H](O)[C@@H](CO)O2)cc1I	inactive	inactive	inactive	inactive				
Cc1c(O)ccoc1=O	inactive	inactive	inactive	inactive				
CCC(=O)O[C@]1(C(=O)CO)CC[C@H]2[C@@H]3CCC4=CC(=O)CC[C@]4(C)[C@@H]3CC[C@@]21C	inactive	inactive	inactive	inactive				
O=C(O)c1ccccc1Cc1ccccc1	inactive	inactive	inactive	inactive				
C=C(C=O)C[C@@H]1C[C@H](O)C2OC3C[C@]4(C)OC5/C=C\CC6OC7C(CC=CCC6OC5CCCC4OC3CC2O1)OC1CC2OC3CC(=O)OC3C[C@@H](C)C[C@@]2(C)OC1C[C@@H]7C (stereo not given in full)	inactive	inactive	inactive	inactive				
CCCCC[C@H](O)/C=C/[C@H]1OC(=O)C[C@H](O)[C@@H]1C/C=C\CCCC(=O)O					4.7% [at 5.82 µM]	8.43% [at 5.82 µM]	3.55% [at 5.82 µM]	3.12% [at 5.82 µM]
Fc1ccc(C(c2ccc(F)cc2)N2CCN(CC=Cc3ccccc3)CC2)cc1	inactive	inactive	inactive	inactive				
Cc1cnccn1	inactive	inactive	inactive	inactive				
CC(=O)O[C@@]1(C)C[C@@H](O)[C@]2(O)C=CO[C@@H](O[C@@H]3O[C@H](CO)[C@@H](O)[C@H](O)[C@H]3O)[C@@H]21	inactive	inactive	inactive	inactive				
Clc1cccc(-c2nnnn2Cc2cccnc2)c1Cl	inactive	inactive	inactive	inactive				
N#CC(=Cc1ccc(O)c(O)c1)C(=O)NCc1ccccc1	inactive	inactive	inactive	inactive				
CCCCCC/C=C/C=O	inactive	inactive	inactive	inactive				
COc1cc(-c2oc3cc(O)cc(O)c3c(=O)c2O[C@@H]2O[C@H](CO)[C@@H](O)[C@H](O)[C@H]2O)cc(OC)c1O	inactive	inactive	inactive	inactive				
CCc1ccc(O)c(OC)c1	inactive	inactive	inactive	inactive				

Compound	Potency [1]	Potency [2]	Potency [3]	Potency [4]	activity change, negative = inhibition [1]	activity change, negative = reduced viability [2]	activity change, negative = lower viability [3]	activity change, negative = inhibition [4]
CC1CCC2C(C)C3C(CC4[C@@H]5CC=C6C[C@@H](O)CC[C@]6(C)C5CC[C@]34C)N2C1 (stereo not given in full)	inactive	inactive	inactive	inactive				
CCC(=O)NC[C@H](Cc1ccc(OCCc2nc(-c3ccccc3)oc2C)cc1)NC(C)=CC(=O)c1ccc(C(F)(F)F)cc1	inactive	inactive	inactive	inactive				
CC(=O)O[C@H](COc1c2ccoc2cc2oc(=O)ccc12)C(C)(C)O	inactive	inactive	inactive	inactive				
Cc1c(O)c2ccccc2oc1=O	inactive	inactive	inactive	inactive				
CCC(=O)OCC(=O)[C@@]1(OC(=O)CC)[C@@H](C)C[C@@H]2[C@H]3CCC4=CC(=O)C=C[C@]4(C)[C@@]3(F)[C@@H](O)C[C@@]21C	inactive	inactive	inactive	inactive				
Nc1[nH]c(=O)nc2c1ncn2C1OC(CO)C(O)C1O (stereo not given)	inactive	inactive	inactive	inactive				
COc1ccc2c(c1)c(=O)cc(-c1ccccc1)n2C	inactive	inactive	inactive	inactive				
O=C1C=C(c2ccccc2)CO1	inactive	inactive	inactive	inactive				
O=c1c2c(O)cc(O)cc2oc2c(O)ccc(O[C@H]3O[C@@H](CO)[C@H](O)[C@@H](O)[C@@H]3O)c12	inactive	inactive	inactive	inactive				
CCCCC[C@H](O)/C=C/C=C\C/C=C\C=C\[C@@H](O)CCCC(=O)O					2.34% [at 0.757 µM]	18.4% [at 0.757 µM]	2.14% [at 0.757 µM]	18.8% [at 0.757 µM]
CNC(=O)c1cccc(-c2ccc3c(N4CCOC[C@H]4C)nc(N4CCOC[C@H]4C)nc3n2)c1	137 nM (active)	137 nM (active)	153 nM (active)	137 nM (active)				
CCCCCCCCCCCCCC[C@@H](O)[C@@H](O)[C@@H](N)CO	inactive	inactive	inactive	inactive				
CC(C)=CCC[C@](C)(O[C@@H]1O[C@H](CO)[C@@H](O)[C@H](O)[C@H]1O)[C@H]1CC[C@]2(C)[C@@H]1[C@H](O)C[C@@H]1[C@@]3(C)CC[C@H](O[C@@H]4O[C@H](CO)[C@@H](O)[C@H](O)[C@H]4O[C@@H]4O[C@H](CO)[C@@H](O)[C@H](O)[C@H]4O)C(C)(C)[C@@H]3[C@@H](O)C[C@]12C	inactive	inactive	inactive	inactive				
CC[C@@H]1C=C(C)C[C@H](C)C[C@H](OC)[C@H]2O[C@@](O)(C(=O)C(=O)N3CCCC[C@@H]3C(=O)O[C@H](C(C)=C[C@@H]3CC[C@H](Cl)[C@H](OC)C3)[C@H](C)[C@@H](O)CC1=O)[C@H](C)C[C@H]2OC	inactive	inactive	inactive	inactive				
CCCC1CCOC(C)S1 (stereo not given)	inactive	inactive	inactive	inactive				
COc1c2ccoc2c(OC[C@@H](OC(C)=O)C(C)(C)O)c2oc(=O)ccc12	inactive	inactive	inactive	inactive				
CC(C)CCC[C@@H](C)[C@@H]1CC[C@H]2C3=CC=C4CC(O)CC[C@]4(C)[C@H]3CC[C@@]21C (stereo not given in full)	inactive	inactive	inactive	inactive				
O=C(O)c1ccccc1	inactive	inactive	inactive	inactive				
COC(=O)N1c2ccccc2C23[C@@H]4CN5CCC[C@]6(CCC12C(O)(C6)C4=O)[C@H]53	inactive	inactive	inactive	inactive				
CC1(C)C=Cc2c(ccc(C(=O)/C=C/c3ccccc3)c2O)O1	inactive	inactive	inactive	inactive				
